A number with no mark means an inactive call.
tested on: Ditylenchus dipsaci; assay: proportion of mobile D. dipsaci (mixed stage) relative to DMSO control (fraction of DMSO control); higher = more viable, less nematicidal, active = 0.86 or less; extreme values may be limits of the assay; details: 60 µM; 5 days; temperature: 20 °C
How it was run: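 Mobility values are relative to DMSO controls and are averages of two biological replicates. For each well of a 96-well plate, about 20 D. dipsaci worms, grown on pea plants in Gamborg B-5 agar and funnel-extracted into water, were dispensed in distilled water. Plates received pinned compound at 60 µM final with 0.6% v/v DMSO and were sealed and shaken at 200 rpm for 5 days at 20 °C before 2 µL 1 M NaOH was added and mobile worms were scored by microscope.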

| SMILES | proportion of mobile D. dipsaci |
| --- | --- |
| Fc1ccc(CSc2nnc(-c3ccccn3)o2)cc1 | 1 |
| O=C(CSc1nnc(-c2ccccc2Cl)o1)Nc1ccc(Br)cn1 | 1 |
| Clc1cccc(-c2nc(-c3ccccc3Cl)no2)c1 | 1 |
| Cc1ccc(NC(=O)CSc2nnc(-c3ccc(C(C)(C)C)cc3)o2)c(C)c1 | 1 |
| COc1ccc(-c2nnc(SCC(=O)N3CC(C)CC(C)C3)o2)cc1 (configuration not stated) | 1 |
| COC(=O)c1ccc(Cl)c(NC(=O)CSc2nnc(-c3ccc(Cl)cc3)o2)c1 | 1 |
| CCOc1ccccc1-c1nnc(SCC(=O)N2CCC(C)CC2)o1 | 1 |
| Cc1ccc(C(=O)Nc2ccccc2-c2nc(-c3ccncc3)no2)cc1C | 1 |
| COc1ccccc1NC(=O)c1ccccc1-c1nc(-c2ccc(Cl)cc2)no1 | 1 |
| Cc1ccc(-c2noc(COc3ccc(Cl)cc3)n2)cc1 | 1 |
| c1cc(-c2noc(C34CC5CC(CC(C5)C3)C4)n2)ccn1 | 1 |
| Brc1ccc(-c2noc(CSc3ccccc3)n2)cc1 | 1 |
| CC(Oc1ccccc1)c1nc(-c2cccnc2)no1 (configuration not stated) | 1 |
| Cc1cc(OCc2nc(-c3ccncc3)no2)ccc1Cl | 1 |
| COc1ccc(-c2nnc(SCC(=O)N(C)c3ccccc3)o2)cc1 | 1 |
| O=C(c1ccccc1-c1nc(-c2ccc(Cl)cc2)no1)N1CCCCC1 | 1 |
| COc1cccc(OCc2nc(-c3cccc(C)c3)no2)c1 | 1 |
| Cc1ccccc1CSc1nnc(-c2ccncc2)o1 | 1 |
| O=C(Nc1ccccc1-c1nc(-c2cccnc2)no1)c1cccs1 | 1 |

| SMILES | proportion of mobile D. dipsaci |
| --- | --- |
| Cc1cnnn1-c1ccc(-c2nc(-c3ccc(Cl)cc3)no2)cc1 | 1 |
| O=C(CSc1nnc(-c2ccncc2)o1)Nc1cc(Cl)cc(Cl)c1 | 0.955 |
| CCOc1cc(-c2nc(-c3cc4ccccc4nc3OC)no2)cc(OCC)c1OCC | 1 |
| Cc1cccc(-c2noc(COc3ccc(C)c(C)c3)n2)c1 | 1 |
| CCC(=O)Nc1ccccc1-c1nc(-c2cccnc2)no1 | 1 |
| COc1cccc(NC(=O)c2ccccc2-c2nc(-c3ccccc3Cl)no2)c1 | 1 |
| O=C(Nc1ccc(-c2noc(-c3ccc(F)cc3)n2)cc1)c1ccc(Br)o1 | 1 |
| CCN(C(=O)CSc1nnc(-c2ccncc2)o1)c1ccccc1 | 1 |
| Clc1ccc(OCc2nc(-c3ccc4c(c3)OCO4)no2)cc1 | 1 |
| FC(F)(F)c1cccc(-c2noc(-c3cccs3)n2)c1 | 1 |
| COc1cccc(CSc2nnc(-c3ccco3)n2C)c1 | 1 |
| Cc1ccccc1-c1nnc(SCC(=O)Nc2cc(C(F)(F)F)ccc2N2CCOCC2)o1 | 1 |
| Cc1ccc(-c2noc(CSc3nc4ccccc4[nH]3)n2)cc1 | 1 |
| Cc1ccccc1OCc1nc(-c2ccc(NC(=O)c3ccc(Br)o3)cc2)no1 | 1 |
| COc1ccc(-c2noc(COc3ccccc3)n2)cc1 | 1 |
| CCc1cccc(CC)c1NC(=O)CSc1nnc(-c2ccccc2OC)o1 | 1 |
| Cc1ccc(-c2nnc(SCc3c(C)cc(C)cc3C)o2)cc1 | 1 |
| Clc1ccc(CSc2nnc(-c3ccccn3)o2)cc1 | 1 |
